The results in this text go back to the supplement of paper PMC6411743.

± gives the standard deviation of the averaged measurements. About 5,400 targets were measured; listed, in parts, are those with the largest changes and a random draw of the rest.

Compound in the test: Nc1nc2c(ncn2[C@@H]2O[C@H](COP(=O)(O)OP(=O)(O)OP(=O)(O)O)[C@@H](O)[C@H]2O)c(=O)[nH]1 [guanosine triphosphate]
Briefly: NP40-soluble protein abundance relative to vehicle (solubility fold change) (ratio); higher = more soluble protein in presence of GTP. On the procedure:
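Solubility proteome profiling in Jurkat crude lysate. Lysate was treated with Mg-GTP (0.1-10 mM) for 10 min at room temperature and 3 min at 37 °C, then solubilised with 0.8% NP40 and benzonase, followed by ultracentrifugation. Proteins were quantified by TMT10 LC-MS/MS; the value is the NP40-soluble abundance relative to the NP40-processed vehicle, from 3 independent experiments.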

Chain of UniProt Q9UII2 (Q9UII2 whole entry): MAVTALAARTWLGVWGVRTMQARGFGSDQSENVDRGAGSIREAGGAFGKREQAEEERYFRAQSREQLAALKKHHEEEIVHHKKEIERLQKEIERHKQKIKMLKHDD
Chain of UniProt Q96EM0 (Q96EM0 whole entry): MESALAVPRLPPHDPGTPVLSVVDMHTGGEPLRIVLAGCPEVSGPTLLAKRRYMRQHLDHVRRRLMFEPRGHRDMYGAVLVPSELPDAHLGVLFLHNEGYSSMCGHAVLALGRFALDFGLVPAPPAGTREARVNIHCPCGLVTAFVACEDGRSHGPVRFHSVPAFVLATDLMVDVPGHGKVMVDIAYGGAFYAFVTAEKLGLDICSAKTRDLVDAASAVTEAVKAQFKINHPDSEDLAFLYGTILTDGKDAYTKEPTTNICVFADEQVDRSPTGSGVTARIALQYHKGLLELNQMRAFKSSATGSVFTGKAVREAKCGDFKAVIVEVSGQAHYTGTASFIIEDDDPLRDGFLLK
Chain of UniProt Q9BW71 (Q9BW71 whole entry): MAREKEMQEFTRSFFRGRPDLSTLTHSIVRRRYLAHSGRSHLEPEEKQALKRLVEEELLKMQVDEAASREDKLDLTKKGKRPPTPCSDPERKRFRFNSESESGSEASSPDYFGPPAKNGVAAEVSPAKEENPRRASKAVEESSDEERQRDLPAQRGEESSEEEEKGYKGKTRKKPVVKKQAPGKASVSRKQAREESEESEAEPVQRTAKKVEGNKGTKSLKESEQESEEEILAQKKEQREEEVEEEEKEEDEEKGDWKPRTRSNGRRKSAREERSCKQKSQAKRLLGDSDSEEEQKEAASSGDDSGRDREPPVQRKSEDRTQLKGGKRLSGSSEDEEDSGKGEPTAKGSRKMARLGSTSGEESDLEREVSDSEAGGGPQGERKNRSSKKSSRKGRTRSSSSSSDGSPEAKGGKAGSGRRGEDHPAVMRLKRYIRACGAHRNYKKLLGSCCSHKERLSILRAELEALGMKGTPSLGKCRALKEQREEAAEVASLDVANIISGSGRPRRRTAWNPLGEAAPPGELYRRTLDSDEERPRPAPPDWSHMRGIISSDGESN
Chain of UniProt Q96FJ2 (Q96FJ2 whole entry): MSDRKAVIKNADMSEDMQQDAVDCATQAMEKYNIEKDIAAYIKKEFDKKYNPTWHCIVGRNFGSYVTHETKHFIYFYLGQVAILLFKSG
Chain of UniProt Q9H944 (Q9H944 whole entry, one chain of several): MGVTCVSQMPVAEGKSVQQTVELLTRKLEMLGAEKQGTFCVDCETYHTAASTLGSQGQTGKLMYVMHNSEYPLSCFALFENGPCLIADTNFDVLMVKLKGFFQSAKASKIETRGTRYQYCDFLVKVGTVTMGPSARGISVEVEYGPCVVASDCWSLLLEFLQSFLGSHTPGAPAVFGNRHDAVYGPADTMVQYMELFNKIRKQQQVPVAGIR

For the target UniProt Q96EM0, the NP40-soluble protein abundance was 0.976 ± 0.19 (concentration: 0.1mM); 0.971 ± 0.15 (concentration: 0.5mM); 0.869 ± 0.093 (concentration: 1mM); 0.892 ± 0.11 (concentration: 2mM); 1.02 ± 0.026 (concentration: 4mM); 0.929 ± 0.095 (concentration: 6mM). Besides, the NP40-soluble protein abundance runs as follows: (concentration: 8mM) 0.85 ± 0.16; (concentration: 10mM) 0.895 ± 0.085.

For the target UniProt Q9UII2, the NP40-soluble protein abundance by setting is: (concentration: 0.1mM) 0.946 ± 0.08; (concentration: 0.5mM) 0.972 ± 0.11; (concentration: 1mM) 1.01 ± 0.078; (concentration: 2mM) 0.936 ± 0.1; (concentration: 4mM) 0.875 ± 0.1; (concentration: 6mM) 0.908 ± 0.14. In addition, the NP40-soluble protein abundance runs as follows: (concentration: 8mM) 0.93 ± 0.07; (concentration: 10mM) 0.963 ± 0.07.

Consider UniProt Q9H944|B7ZBQ3, for which the NP40-soluble protein abundance stood at 1 ± 0.046 (concentration: 0.1mM); 1.01 ± 0.05 (concentration: 0.5mM); 0.928 ± 0.034 (concentration: 1mM); 0.984 ± 0.019 (concentration: 2mM); 0.976 ± 0.025 (concentration: 4mM); 0.986 ± 0.029 (concentration: 6mM). Besides, the NP40-soluble protein abundance (concentration: 8mM) is 0.9381 ± 0.0083 and the NP40-soluble protein abundance (concentration: 10mM) is 0.934 ± 0.029.

As to UniProt Q96FJ2, the NP40-soluble protein abundance worked out at 0.875 ± 0.063 (concentration: 0.1mM); 0.83 ± 0.033 (concentration: 0.5mM); 1.07 ± 0.12 (concentration: 1mM); 1.06 ± 0.081 (concentration: 2mM); 1.18 ± 0.1 (concentration: 4mM); 1.03 ± 0.11 (concentration: 6mM). Besides, the NP40-soluble protein abundance reads like this: (concentration: 8mM) 1.05 ± 0.087; (concentration: 10mM) 1.18 ± 0.17.

HIRIP3 (UniProt Q9BW71): the NP40-soluble protein abundance by setting is: (concentration: 0.1mM) 0.932 ± 0.071; (concentration: 0.5mM) 0.925 ± 0.089; (concentration: 1mM) 1.01 ± 0.1; (concentration: 2mM) 0.983 ± 0.15; (concentration: 4mM) 1.04 ± 0.14; (concentration: 6mM) 1.07 ± 0.14. The NP40-soluble protein abundance worked out at 1.13 ± 0.06 (concentration: 8mM) and 1.14 ± 0.094 (concentration: 10mM).
